# Measured values: the supplement of paper PMC8728848
# The entries come from a sample that favours the strongest signals as a whole.
# B1: Flo5 (Saccharomyces cerevisiae), P38894 (protein)
# chain: MGSSHHHHHHSSGLVPRGSHMSGATEACLPAGQRKSGMNINFYQYSLKDSSTYSNAAYMAYGYASKTKLGSVGGQTDISIDYNIPCVSSSGTFPCPQEDSYGNWGCKGMGACSNSQGIAYWSTDLFGFYTTPTNVTLEMTGYFLPPQTGSYTFSFATVDDSAILSVGGSIAFECCAQEQPPITSTNFTINGIKPWDGSLPDNITGTVYMYAGYYYPLKVVYSNAVSWGTLPISVELPDGTTVSDNFEGYVYSFDDDLSQSNCTIPDPSIH
# Legend:
# Assay in all cases: glycan array binding signal (z-score within array); higher = stronger binding
# Settings in all cases: glycan notation: IUPAC condensed, linker removed
# [1] = target: Fuc(a1-2)Gal(b1-3)GalNAc(b1-3)Gal
# How it was run: (§1)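 Columns mapping to the same glycan were averaged after glycan names were converted to IUPAC-condensed notation. The data come from 3228 arrays in the Consortium for Functional Glycomics database, limited to those with an available protein sequence. Binding is reported as a within-array Z-score averaged across arrays of one protein sequence and across linkers.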
# Fuc(a1-2)Gal(b1-4)Glc = target: Fuc(a1-2)Gal(b1-4)Glc
# How it was run: as §1
# [2] = target: Fuc(a1-2)Gal(b1-4)GlcNAc(b1-3)Gal(b1-4)GlcNAc(b1-3)Gal(b1-4)GlcNAc
# How it was run: as §1
# [3] = target: Fuc(a1-2)Gal(b1-4)[Fuc(a1-3)]GlcNAc(b1-3)Gal(b1-4)[Fuc(a1-3)]GlcNAc
# How it was run: as §1
# [4] = target: Fuc(a1-2)[Gal(a1-4)]Gal(b1-4)GlcNAc
# How it was run: as §1
# [5] = target: Fuc(a1-2)[GalNAc(a1-4)]Gal(b1-4)GlcNAc
# How it was run: as §1
# [6] = target: Fuc(a1-3)[Gal(b1-4)]Glc6S
# How it was run: as §1
# [7] = target: Fuc(a1-3)[Gal(b1-4)]GlcNAc(b1-2)Man(a1-6)[Gal(b1-4)GlcNAc(b1-2)Man(a1-3)]Man(b1-4)GlcNAc(b1-4)GlcNAc
# How it was run: as §1
# [8] = target: Fuc(a1-3)[Gal(b1-4)]GlcNAc(b1-4)Gal(b1-4)[Fuc(a1-3)]GlcNAc(b1-4)Gal(b1-4)[Fuc(a1-3)]GlcNAc
# How it was run: as §1
# [9] = target: Fuc(a1-3)[Neu5Ac(a2-3)]Gal(b1-4)GlcNAc(b1-3)GalNAc
# How it was run: as §1
# [10] = target: Gal(b1-3)[Fuc(a1-4)]GlcNAc
# How it was run: as §1
# [11] = target: Gal(b1-3)[Neu5Ac(b2-6)]GalNAc
# How it was run: as §1
# [12] = target: Gal(b1-4)GalNAc(a1-3)[Fuc(a1-2)]Gal(b1-4)GlcNAc
# How it was run: as §1
# Gal3S(b1-3)GalNAc = target: Gal3S(b1-3)GalNAc
# How it was run: as §1
# Gal3S(b1-4)Glc6S = target: Gal3S(b1-4)Glc6S
# How it was run: as §1
# Gal6S(b1-4)Glc = target: Gal6S(b1-4)Glc
# How it was run: as §1
# Glc(b1-6)Glc = target: Glc(b1-6)Glc
# How it was run: as §1
# [13] = target: GlcNAc(b1-3)Gal(b1-4)GlcNAc(b1-3)Gal(b1-4)GlcNAc
# How it was run: as §1
# [14] = target: GlcNAc(b1-3)[GlcNAc(b1-6)]Gal(b1-4)GlcNAc
# How it was run: as §1
# [15] = target: GlcNAc(b1-4)[GlcNAc(b1-6)]GalNAc
# How it was run: as §1
# [16] = target: Man(a1-2)Man(a1-2)Man(a1-3)Man
# How it was run: as §1
# [17] = target: Man(a1-3)[Man(a1-6)]Man(a1-6)[Man(a1-3)]Man
# How it was run: as §1
# [18] = target: Neu5Ac(a2-3)Gal(b1-4)GlcNAc(b1-6)[Gal(b1-3)]GalNAc
# How it was run: as §1
# Neu5Ac(a2-8)Neu5Ac = target: Neu5Ac(a2-8)Neu5Ac
# How it was run: as §1
# [19] = target: Neu5Ac(a2-8)Neu5Ac(a2-3)[GalNAc(b1-4)]Gal(b1-4)Glc
# How it was run: as §1
# [20] = target: Neu5Ac(a2-8)Neu5Ac(a2-8)Neu5Ac(a2-8)Neu5Ac(a2-3)[GalNAc(b1-4)]Gal(b1-4)Glc
# How it was run: as §1
# [21] = target: Neu5Ac9Ac(a2-3)Gal(b1-4)GlcNAc
# How it was run: as §1
binder,measurement,setting,value
B1,glycan array binding signal (z-score),[1],1.59
same,glycan array binding signal (z-score),Fuc(a1-2)Gal(b1-4)Glc,1.59
same,glycan array binding signal (z-score),[2],-0.14
same,glycan array binding signal (z-score),[3],-0.205
same,glycan array binding signal (z-score),[4],-0.23
same,glycan array binding signal (z-score),[5],3.78
same,glycan array binding signal (z-score),[6],-0.024
same,glycan array binding signal (z-score),[7],-0.206
same,glycan array binding signal (z-score),[8],-0.162
same,glycan array binding signal (z-score),[9],-0.232
same,glycan array binding signal (z-score),[10],-0.153
same,glycan array binding signal (z-score),[11],-0.121
same,glycan array binding signal (z-score),[12],-0.189
same,glycan array binding signal (z-score),Gal3S(b1-3)GalNAc,-0.17
same,glycan array binding signal (z-score),Gal3S(b1-4)Glc6S,8.31
same,glycan array binding signal (z-score),Gal6S(b1-4)Glc,-0.082
same,glycan array binding signal (z-score),Glc(b1-6)Glc,-0.203
same,glycan array binding signal (z-score),[13],-0.027
same,glycan array binding signal (z-score),[14],-0.156
same,glycan array binding signal (z-score),[15],-0.139
same,glycan array binding signal (z-score),[16],6.07
same,glycan array binding signal (z-score),[17],3.11
same,glycan array binding signal (z-score),[18],-0.196
same,glycan array binding signal (z-score),Neu5Ac(a2-8)Neu5Ac,-0.148
same,glycan array binding signal (z-score),[19],-0.104
same,glycan array binding signal (z-score),[20],-0.149
same,glycan array binding signal (z-score),[21],-0.126
